DAX1 inh-1 – DAX1 (NR0B1) inhibitors on StAR promoter, primary screen, cell-based, luminescence, SF-1 (NR5A1), full-length DAX-1 | HEK293T StAR-luciferase reporter, SF-1/DAX-1 repression relief | inhibition, % at 6.8 µM | actives 1.1% (n = 370,000) | AID 652010, 2013;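 active means inhibition above the mean over all tested compounds plus 3 SD, cut at about 3.6% in these data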;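 further: 0% = DAX-1 cells with DMSO and 100% = cells lacking DAX-1 with DMSO; higher inhibition means more luminescence from relief of DAX-1 repression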
hgDAF-12 ag – H. glycines DAF-12 receptor agonists, primary screen, cell-based, luminescence, HEK293, GAL4 fusion, UAS-luciferase. Nuclear hormone receptor DAF-12 (Heterodera glycines), GAL4 fusion. HEK293 GAL4-hgDAF12 UAS-luciferase reporter, agonist luminescence; normalized to butyrate control. activation, % at 6.8 µM. actives 1.8% (n = 370,000);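 active means activation above a cutoff set at the mean of all screened compounds plus 3 SD, cut at about 10% in these data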;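 further: 0% = DMSO wells and 100% = sodium butyrate wells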
ssDAF-12 act – S. stercoralis DAF-12 nuclear receptor activators, primary screen, cell-based, luminescence, HEK293, GRIP1 co-expression, lit1-tk-luc | HEK293 ssDAF-12/GRIP1 lit1-tk-luc reporter; % of 3 µM dafachronic acid response | Nuclear hormone receptor DAF-12 (Strongyloides stercoralis) | activation, % at 6.8 µM | actives 1% (n = 370,000);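 active means activation above the mean over all tested compounds plus 3 SD, cut at about 0.9% in these data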;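 further: 0% = DMSO-only wells and 100% = 3 µM delta7-dafachronic acid wells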
DAX1 inh-2 – DAX1 (NR0B1) inhibitors, primary screen, cell-based, HEK293, Gal4-DAX1, luciferase luminescence; HEK293 Gal4-DAX1 luciferase reporter; inhibition, % at 6.75 µM; actives 0.99% (n = 340,000);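 active means inhibition above the mean over all tested compounds plus 3 SD, cut at about 4.2% in these data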;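 further: 0% = DAX1-transfected cells with DMSO and 100% = empty-vector control cells with DMSO; inhibition shows as a rise in luminescence from relieved DAX1 repression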
Target sequence (P51843 207-470 limits assumed): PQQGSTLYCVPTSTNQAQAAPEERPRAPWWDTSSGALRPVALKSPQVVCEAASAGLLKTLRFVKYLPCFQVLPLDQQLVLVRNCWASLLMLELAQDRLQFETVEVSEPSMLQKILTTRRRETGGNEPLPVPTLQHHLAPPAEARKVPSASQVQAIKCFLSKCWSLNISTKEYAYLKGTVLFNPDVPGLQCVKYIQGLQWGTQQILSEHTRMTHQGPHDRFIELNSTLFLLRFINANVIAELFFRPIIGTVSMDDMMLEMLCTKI
hcDAF12 agonist – H. contortus DAF-12 nuclear receptor activators, primary screen, cell-based, luminescence, HEK293, lit1-tk-luc reporter; actives 1.4% (n = 370,000); activation, % at 6.8 µM; HEK293 hcDAF-12 lit1-tk-luc reporter; 0% DMSO, 100% Δ7-dafachronic acid;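 active means activation above the mean of all tested compounds plus 3 SD, cut at about 5.5% in these data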;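 further: 100% = response to 3 µM Δ7-dafachronic acid high control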
The depositor's hits bear a star; ! = a repeat was not active. Hits are enriched below; roughly 4.1% of the tested compounds scored in any of these assays.

How did O=C(Nc1ccc2c(c1)OCO2)OC1CC2CC1[C@H]1CCCCN1[C@H]2Cc1ccccc1 (some centres undefined) do in these assays?
DAX1 inh-1: -1; hgDAF-12 ag: 1; ssDAF-12 act: -1; hcDAF12 agonist: -2

How did Cn1c(=O)n(CC(=O)O)c(=O)c2c1nc1n2CCS1 do in these assays?
DAX1 inh-1: 0; hgDAF-12 ag: -1; ssDAF-12 act: -1; DAX1 inh-2: 6.4*!; hcDAF12 agonist: -1

What do the screens show for `O=C(Nc1nccs1)c1ccc([N+](=O)[O-])cc1`?
DAX1 inh-1: 0; hgDAF-12 ag: 6; ssDAF-12 act: 1.2*; DAX1 inh-2: 1; hcDAF12 agonist: 5

How did N#Cc1ccc(/C=C2\CCCCn3c2nc2cc(C(=O)O)ccc2c3=O)cc1 do in these assays?
DAX1 inh-1: 1; hgDAF-12 ag: 1; ssDAF-12 act: -1; DAX1 inh-2: 2; hcDAF12 agonist: 0

How did Cn1ccs/c1=N\C(=O)Nc1ccccc1 do in these assays?
DAX1 inh-1: 2; hgDAF-12 ag: 12*; ssDAF-12 act: 0; DAX1 inh-2: 1; hcDAF12 agonist: 4

What do the screens show for `C=CCn1c(NCc2ccccc2O)nc2ccccc21`?
DAX1 inh-1: 0; hgDAF-12 ag: 1; ssDAF-12 act: -1; DAX1 inh-2: 0; hcDAF12 agonist: -1

Results for CN(N=Nc1ccc([N+](=O)[O-])cc1)c1ccccc1 ?
DAX1 inh-1: 2; hgDAF-12 ag: 7; ssDAF-12 act: 6.2*; DAX1 inh-2: 1; hcDAF12 agonist: 2

Results for O=C1c2cccc3cccc(c23)C(=O)C1(O)O ?
DAX1 inh-1: 0; hgDAF-12 ag: 0; ssDAF-12 act: -1; DAX1 inh-2: 1; hcDAF12 agonist: 5.8*

Results for CCc1ccc(CN2CCC(n3nccc3NC(=O)c3ccccc3C)CC2)cc1 ?
DAX1 inh-1: -3; hgDAF-12 ag: -4; ssDAF-12 act: -2; DAX1 inh-2: -1; hcDAF12 agonist: -1

Results for COc1ccc(-c2ccc(C(=O)Nc3ccc4c(c3)OCO4)c3occc23)c(C)c1 ?
DAX1 inh-1: 3; hgDAF-12 ag: 13*; ssDAF-12 act: 0; hcDAF12 agonist: 3

Results for Cc1cc(NCc2ccccn2)n2ncc(-c3ccccc3)c2n1 ?
DAX1 inh-1: 3; hgDAF-12 ag: 12*; ssDAF-12 act: 1.3*; DAX1 inh-2: 4.7*; hcDAF12 agonist: 5

What do the screens show for `Cc1ccc2nc(=O)c(NNc3ccccc3)cnc2c1`?
DAX1 inh-1: 1; hgDAF-12 ag: 6; ssDAF-12 act: 1.0*; DAX1 inh-2: 0; hcDAF12 agonist: 0

Results for CN(C)c1ccc(NC(=O)c2ccc3nsnc3c2)cc1 ?
DAX1 inh-1: 3; hgDAF-12 ag: 11*; ssDAF-12 act: 0; DAX1 inh-2: 1; hcDAF12 agonist: 2

How did COc1cc(OC)cc(C(=O)NC(=S)NNC(=O)c2cnccn2)c1 do in these assays?
DAX1 inh-1: 0; hgDAF-12 ag: 1; ssDAF-12 act: -2; DAX1 inh-2: 1; hcDAF12 agonist: -1

Results for CCN(CC)C(=S)SCC(=O)c1ccccc1 ?
DAX1 inh-1: 2; hgDAF-12 ag: 11*; ssDAF-12 act: 0; DAX1 inh-2: 4; hcDAF12 agonist: 2

Results for O=C(NNS(=O)(=O)c1ccccc1[N+](=O)[O-])c1cccc(Cl)c1 ?
DAX1 inh-1: 0; hgDAF-12 ag: -2; ssDAF-12 act: 1.1*; DAX1 inh-2: -1; hcDAF12 agonist: -1

How did COC(=O)c1cc(-c2cnc(OC)nc2OC)c(=O)n2c1CCC2 do in these assays?
DAX1 inh-1: -1; hgDAF-12 ag: -3; ssDAF-12 act: -1; hcDAF12 agonist: 2

How did Cc1nc2ccc(NC(=O)c3sccc3C)cc2s1 do in these assays?
DAX1 inh-1: 2; hgDAF-12 ag: 12*; ssDAF-12 act: -1; DAX1 inh-2: 1; hcDAF12 agonist: 0

How did COc1cccc(CNC(=O)C2CCN(S(=O)(=O)c3ccc4c(c3)CCC(=O)N4)CC2)c1 do in these assays?
DAX1 inh-1: -1; hgDAF-12 ag: 2; ssDAF-12 act: -1; DAX1 inh-2: 5.0*; hcDAF12 agonist: 0

How did C#CCNC(=O)C[C@H]1C[C@@]2(C(=O)OC)C(=C[C@H](COCc3ccccc3)O[C@@H]2C)N(CCc2ccc(OC)c(OC)c2)C1=O do in these assays?
DAX1 inh-1: -1; hgDAF-12 ag: 0; ssDAF-12 act: -2; hcDAF12 agonist: -1

What do the screens show for `CN(C)S(=O)(=O)c1ccc(N2CCCC2)c(C(=O)Nc2nc3ccccc3s2)c1`?
DAX1 inh-1: 1; hgDAF-12 ag: 3; ssDAF-12 act: 1.9*; DAX1 inh-2: -1; hcDAF12 agonist: 4

How did COC(=O)[C@]12C[C@H](CC(=O)NCc3ccccc3)C(=O)N(CCc3ccc(OC)c(OC)c3)C1=C[C@H](C(C)C)O[C@@H]2C1CC1 do in these assays?
DAX1 inh-1: 0; hgDAF-12 ag: -1; ssDAF-12 act: -1; hcDAF12 agonist: -3

Results for Cc1ccc(NC(=O)C2(S(=O)(=O)c3ccc(C)cc3)CC2)cc1 ?
DAX1 inh-2: 0

Results for O=[N+]([O-])c1ccccc1S(=O)(=O)Oc1ccc(/C=N/n2cnnc2)cc1 ?
DAX1 inh-1: -1; hgDAF-12 ag: 8; ssDAF-12 act: 1.2*; DAX1 inh-2: 2; hcDAF12 agonist: 3

How did O=C(NC1CC1)c1cccc(-c2cncc3nccn23)c1 do in these assays?
DAX1 inh-1: 0; hgDAF-12 ag: 4; ssDAF-12 act: 0; hcDAF12 agonist: -1

What do the screens show for `O=C(c1cccc(F)c1F)N(Cc1ccccn1)CC1CCCO1` (centres undefined)?
DAX1 inh-1: 0; hgDAF-12 ag: 0; ssDAF-12 act: -1; hcDAF12 agonist: -2

Results for CCN(CC(=O)Nc1ccc2c(c1)OCCO2)C(=O)/C=C/c1cccc(OC)c1OC ?
DAX1 inh-1: 2; hgDAF-12 ag: 5; ssDAF-12 act: 0; DAX1 inh-2: 2; hcDAF12 agonist: 1

Results for CC(C)c1cc(O)c(-c2ccccc2)c(=O)n1-c1ccc(Cl)cc1 ?
DAX1 inh-1: 0; hgDAF-12 ag: -1; ssDAF-12 act: -2; DAX1 inh-2: 1; hcDAF12 agonist: -2

Results for COC(=O)[C@]12C[C@H](CC(=O)NCC3CCCCC3)C(=O)N(Cc3cccc4ccccc34)C1=C[C@H](C(C)(C)C)O[C@@H]2C ?
DAX1 inh-1: 0; hgDAF-12 ag: 3; ssDAF-12 act: -1; hcDAF12 agonist: 4

How did COc1ccc2cc(-c3cccc4[nH]cc(C)c34)ccc2c1 do in these assays?
DAX1 inh-1: -1; hgDAF-12 ag: -1; ssDAF-12 act: 1.5*; hcDAF12 agonist: 3
